Measured values from PubChem BioAssay (NCI).
The panel holds about 79,000 compounds, 15% with a hit somewhere; the sample as a whole holds those more often. Values without a mark were called inactive. The source made the active and inactive calls. Rule as the data show it: active = growth inhibition above about 70%; inactive = the rest.

How the values were obtained:
[1] = NCI Yeast Anticancer Drug Screen. Data for the rad50 strain (AID 155);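 also: 0% = growth of vehicle-only cultures of the same strain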; details: S. cerevisiae rad50 strain growth inhibition; at 50.0 µM; stronger effect = higher value
Outline: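 Relative growth inhibition (compound vs vehicle) was measured in yeast with a defined repair-gene alteration.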

[2] = NCI Yeast Anticancer Drug Screen. Data for the mec2-1 strain (AID 157); details: S. cerevisiae mec2-1 strain, at 50.0 µM, stronger effect = higher value
Outline: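 Vehicle-treated cultures served as reference for growth inhibition of compound-exposed mec2-1 yeast.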

[3] = NCI Yeast Anticancer Drug Screen. Data for the sgs1 mgt1 strain (AID 161);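 also: 0% = growth of cultures given vehicle only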; details: S. cerevisiae sgs1 mgt1 strain, at 50.0 µM, stronger effect = higher value
Outline: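 Inhibition of yeast growth, normalised to vehicle-treated controls, is reported for a strain bearing genetic alterations in DNA damage repair.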

[4] = NCI Yeast Anticancer Drug Screen. Data for the cln2 rad14 strain (AID 165);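 also: 0% = growth equal to vehicle treated cultures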; details: S. cerevisiae cln2 rad14 strain, at 50.0 µM, stronger effect = higher value
Outline: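 Each compound was tested on cln2 rad14 yeast. Inhibition of growth was calculated against vehicle-exposed controls.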

[5] = NCI Yeast Anticancer Drug Screen. Data for the bub3 strain (AID 167); details: S. cerevisiae bub3 mutant strain, at 50.0 µM, stronger effect = higher value
Outline: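 Screening used yeast with an engineered genetic alteration affecting cell cycle control. Compound-exposed cultures were compared with vehicle cultures, and reduced growth was taken as inhibition.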

[6] = NCI Yeast Anticancer Drug Screen. Data for the mlh1 rad18 strain (AID 175); details: S. cerevisiae mlh1 rad18 strain growth inhibition; at 50.0 µM; stronger effect = higher value
Outline: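 Vehicle-treated cultures served as the reference for growth inhibition in a yeast strain carrying DNA damage repair alterations exposed to each compound.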

SMILES	growth inhibition [1]	growth inhibition [2]	growth inhibition [3]	growth inhibition [4]	growth inhibition [5]	growth inhibition [6]
CC1=NN(C(=O)c2ccc(Cl)cc2)C(=O)/C1=C/c1ccc(Cl)cc1	-28.6%	-47.4%	-69.2%	-19.6%	-33%	-44.2%
Cc1n(C)nn[n+]1C	2.65%	-8.35%	-2.65%	-24.1%	7.9%	-16.5%
CCOP(=O)(OCC)/C(=C/NC(=S)c1cccnc1)C(=O)OC	-11%	-1%	-13%	-7.75%	17.6%	-2.2%
COc1ccc(C(=O)N/N=C/c2ccccc2OC)cc1	-3.1%	31%	25.4%	-10.6%	27.9%	32%
CCOC(=O)Cn1c(=O)c(-c2ccccc2NC(C)=O)nc2ccccc21	-12.3%	-3.65%	-7.9%	-6.1%	0.4%	-14.1%
Cc1nc(Nc2ccccc2)sc1C(=O)CC(=O)C(=O)NC12CC3CC(CC(C3)C1)C2	1.3%	8.95%	8.8%	-13.1%	4.4%	-0.7%
CC(=O)c1ccc(NC(=O)CSc2nc(C)nc3c2sc(=S)n3-c2ccccc2)cc1	-15.1%	-10.8%	-0.1%	-24.1%	-8.2%	-22.1%
Cc1nc2c(o1)C(=Nc1ccccc1)c1ccccc1C2=Nc1ccccc1	-7.45%	-23.4%	1.45%	-13.9%	-20.1%	-9.65%
Cc1ccc(S(=O)(=O)NC(=O)N(Cc2ccccc2)C(C)(C)C)cc1	3.4%	20.4%	16.1%	-0.15%	14.2%	16.9%
NC1CCCCC1N.O=NN1CCCCCC1(P(=O)([O-])[O-])P(=O)([O-])[O-].[Na+].[Pt+2]	-34.9%	20%	-14.6%	-19.3%	-12.6%	-10.4%
Cc1ccc(-c2cnc3c(n2)c(=O)[nH]c(=O)n3C)cc1	29.5%	19.1%	20.5%	13.8%	17.4%	35.6%
NC(Cc1ccccc1)(C(=O)O)C(=O)O	-12.7%	1.45%	-11.4%	-31.8%	-22.1%	15.7%
CCCCC(O)C(C)(C)C (stereo not drawn)	1.5%	-8.65%	3.55%	6.55%	9.65%	7.2%
C=CCOC(=O)NC(CCC(=O)O)C(=O)O (stereo not drawn)	21.1%	-0.35%	19.3%	11%	3.4%	21%
COc1ccc(OC)c(CC(N)=O)c1	-5.5%	4.6%	-0.9%	-23.8%	21.4%	-8.85%
CC(=O)Nc1cccc2ccc([N+](=O)[O-])cc12	13.1%	0.9%	-3.8%	16.4%	-5.7%	7.85%
COc1cc(CNc2nc3c(NC(C)=O)cc(C(F)(F)F)cc3nc2-c2ccccc2)cc(OC)c1OC	-16.1%	-15.8%	-32.3%	-4.35%	10.8%	-10.3%
COc1cc(C(SCc2ccccc2)SCc2ccccc2)ccc1O	28.6%	12.2%	30.9%	28.6%	17.4%	28.6%
CN(C)Cc1cc(O)c(O)c(CN(C)C)c1	-16.6%	-19.9%	-8.45%	5.4%	-40.2%	13.1%

SMILES	growth inhibition [1]	growth inhibition [2]	growth inhibition [3]	growth inhibition [4]	growth inhibition [5]	growth inhibition [6]
CCOc1ccccc1NC(C)=O	-6.5%	6.1%	2.2%	-13.4%	-14.6%	-0.75%
CC1=CC(O)C(C(O)(C(F)(F)F)C(F)(F)F)C(C)(C)C1 (stereo not drawn)	-26.8%	-41.2%	-9.95%	-4.6%	0.15%	-1.25%
COc1ccc(C(c2ccc(N(Cc3ccccc3)Cc3ccccc3)cc2NC(C)=O)c2ccc(N(Cc3ccccc3)Cc3ccccc3)cc2NC(C)=O)cc1OC	5.75%	-5.25%	-19.9%	-8.55%	-6.1%	26.7%
CN(C)S(=O)(=O)c1cccc([N+](=O)[O-])c1	17.5%	7.5%	18.1%	8.5%	-6.3%	8.8%
O=c1c(C(c2ccc(Cl)cc2)c2c(O)c3ccccc3n(-c3ccccc3)c2=O)c(O)c2ccccc2n1-c1ccccc1	-12.9%	-0.65%	-9.95%	-12.4%	-0.8%	-3.4%
O=C(O)C1CCCN1Cc1ccc2c(c1)OCO2 (stereo not drawn)	-5.1%	-19.6%	-34%	-3.5%	-40.8%	-36.8%
CN(C)CCOc1c(Cc2ccccc2)ccc2cccnc12	-1.65%	5.15%	3.05%	-2.9%	1%	5.05%
CCC[CH2][Ge]([Cl])([Cl])[CH2]CCC	28.6%	30.8%	30.9%	14.9%	40.9%	33.4%
CC1=CC(=N/S(=O)(=O)c2ccccc2)/C2CC(C)=C(C)CC2/C1=N\S(=O)(=O)c1ccccc1 (stereo not drawn)	82.6% (active)	78.6% (active)	93% (active)	56.6%	81.2% (active)	85.3% (active)
O=C(Nc1nc2ccsc2s1)c1ccccc1	-15.8%	-3%	-4%	-34.9%	-8%	-10.8%
O=C(O)CNC(=O)C(Cc1ccccc1)NC(=O)CNC(=O)C(CSC(c1ccccc1)c1ccccc1)NC(=O)C(CSC(c1ccccc1)(c1ccccc1)c1ccccc1)NC(=O)OCc1ccccc1 (stereo not drawn)	-0.75%	27%	23.4%	-17.2%	-9.55%	44.1%
Cc1cc(C)c2c(=O)cc(-c3cccc(F)c3)[nH]c2n1	1.35%	-0.65%	-28.2%	3.8%	-1.3%	-26.1%
CCN(CC)CCOc1ccc(Cc2nc3c([nH]2)c(=O)n(C)c(=O)n3C)cc1	21.6%	2.85%	14.2%	34.5%	5.1%	11.3%
NCCCCC(N)C(=O)NCCNc1ccc(NCCNC(=O)C(N)CCCCN)c2c1C(=O)c1ccccc1C2=O (stereo not drawn)	11.5%	7.4%	1.45%	-4.85%	-21.5%	-19.1%
Cc1ccnc(=O)[nH]1	-2.45%	-0.2%	11.8%	8.45%	1.75%	29.9%
CC(C)(C#N)CCCS(C)(=O)=O	-7.75%	-4.35%	-4%	-9.25%	-12.6%	-2.65%
CCN(CCC#N)C(=S)Nc1ccc(C)c(C)c1	-9%	-8.55%	0%	1%	-8.6%	0.1%
CC1(C)OC(C(O)CO)C(C2COC(=S)O2)O1 (stereo not drawn)	1.45%	15.9%	8.45%	33.5%	12.6%	-1.8%
N#C/C(C(=O)Nc1ccccc1)=C(/N)N1CCCC1	18.4%	-15.7%	1.85%	-5.65%	-14.3%	25.6%
